Bioassay records deposited in PubChem BioAssay by National Center for Advancing Translational Sciences (NCATS).
The list is not random: actives were taken first. Their share in the collection is about 2.1%.
FUS suppressor: suppressors of FUS proteinopathy in yeast; Potency, µM (titrated, usually from 76.6 µM), hits mostly activators; S. cerevisiae FUS-expressing, growth rescue, OD600, 24 h; AID 1347120; hit rate 0.24% among 390,000;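 note: plate controls were DMSO vehicle for no effect and reference control for full effect; nearly all actives have a fitted effect of over 55% in size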
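Cultures pregrown in 2.5% raffinose medium are shifted to minimal medium containing 2% galactose to express toxic FUS. Compounds are tested at several concentrations. After 24hr at 30C, growth is quantified at 600 nm absorbance.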
TDP43 rescue: TDP-43 toxicity inhibition in yeast. Potency, µM (titrated, usually from 46.1 µM), for the others: at the highest dose growth rescue (activation), usual class: activators. AID 652104. TDP-43 expressing yeast growth rescue, BacTiter-Glo, 24 h. hit rate 1.8% among 410,000; note: % of control where 0% means no effect; nearly all actives have a fitted effect of over 50% in size
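Cell-based yeast growth screen: TDP-43 expression induced in galactose, inoculum OD600=0.02 after raffinose pregrowth to mid-log. Read-out BacTiter-Glo luminescence at 24 hr, 30 deg C; inhibition of toxicity seen as signal increase.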
Abeta rescue: A-beta toxicity reversal in yeast; yeast expressing A-beta42, growth rescue, OD600, 48 h; response scale: 0% DMSO, 100% iron-clioquinol control; Potency, µM (top dose mostly 46.1 µM), most hits filed as activators; hit rate 0.063% among 410,000; AID 1347071; note: nearly all actives have a fitted effect of over 55% in size
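Yeast growth medium received pinned compounds, then yeast cells expressing toxic A-beta were added; plates incubated at 30 C for 48 hr. Growth read as absorbance at 600 nm, normalized to DMSO and equimolar FeCl3 plus clioquinol controls.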
aSyn rescue: inhibitors of alpha-synuclein toxicity in yeast; Yeast expressing alpha-synuclein, growth rescue, BacTiter-Glo, 24 h; hit rate 0.14% among 370,000; Potency, µM (highest dose often 46.1 µM), for the others: at the highest dose growth rescue (activation), most hits filed as activators; note: % of control where 0% means no effect; nearly all actives have a fitted effect of over 65% in size
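Screening used galactose-induced yeast with toxic alpha-synuclein levels, exposed to compound for 24 hr at 30 deg C. Cell growth, read with BacTiter-Glo luminescence, gave the measured signal.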
The depositor's hits bear a star; i = inactive; ? = inconclusive; . = no result shown; [ ] = dose if it differs, or a comment. Calls come from the whole dose curve; as a rule, active = well fitted curve in the direction sought with a large enough effect; inconclusive = small, poorly fitted or top-dose-only effect, or another doubt; inactive = no such curve, though single readings can be large; an effect the other way counts as inactive or inconclusive. Potency is the fitted concentration of half-maximal effect.

SMILES | FUS suppressor | TDP43 rescue | Abeta rescue | aSyn rescue
O=C(OC12CCCN(C1)/C(=C/c1ccc(Cl)cc1)C2)C1CCCC1 (stereo not given) | i | . | . | .
O=C(O)CNC(=O)/C=C/c1ccc(Cl)cc1Cl | i | 4.6% | i | -3.1%
O=C(COc1ccccc1)N1CCN(c2ncccn2)CC1 | i | 5.6% | i | 5.8%
NS(=O)(=O)c1cccc(NC(=O)CCSc2ccccc2Cl)c1 | . | 8.6% | i | 3.4%
Cc1ccc(/C(N)=N/OC(=O)C23CC4CC(CC(C4)C2)C3)cc1 | i | 2µM* | i | 5.2%
O=[N+]([O-])c1ccc(OCCCN2CCC(C(O)(c3ccccc3)c3ccccc3)CC2)c(Cl)c1 | i | . | . | .
O=C(Cn1cc(SCc2ccc(F)cc2)c2ccccc21)N1CCCC1 | i | 18.2% | i | .
O=C(NC(=S)Nc1ccccc1C(=O)O)c1cncc(Br)c1 | i | -70.6% | i | -18.0%
Cc1nn(-c2ccccc2)c(OC(=O)c2cccs2)c1S(=O)(=O)c1ccccc1 | i | 5.5% | i | 3.5%
COc1ccccc1-c1cc(NC=O)c2ncc(-c3cccc(C(C)=O)c3)n2c1 | i | 17.8µM* | i | 4.0%
C=CCNC(=O)c1nc2ccccc2s1 | i | 9.0% | i | -5.0%
Cc1ccc(-c2nc(C(=O)NCc3ccccc3Cl)c3n2CCCCC3)cc1 | ? | 35.5µM* | i | 12.4%
COc1ccc(-c2oc3ccc(N4CCOCC4)cc3c2/C=C/c2ccc(OC)c(OC)c2)cc1 | 12.6µM* | 11.1% | i | 1.8%
O=[N+]([O-])c1ccc(N2CCc3ccccc3C2)nc1 | i | 12.6µM* | i | -4.4%
NC(=S)NN=C1CCCCCCCCCC1 | . | 14.1µM* | i | 13.7%
C#CCNC(=O)C1=C[C@@H](c2cn(C(C)=O)c3ccccc23)C[C@@H](OCc2ccc(CO)cc2)O1 | ? | 1.3% | i | 2.3%
O=C(O)CCc1ccc(-c2ccc(Cl)cc2)o1 | i | ? | i | -47.2%
O=c1c2ccccc2nnn1CCc1ccccc1 | i | ? | i | -6.2%
CCCCS(=O)(=O)c1oc(-c2ccc(F)cc2)nc1S(=O)(=O)c1ccccc1 | i | 14.1µM* | i | .
COCCCNc1cc(C)nc2ccccc12 | i | 2.7% | i | 0.1%
COC(=O)c1cc(-c2cccc3c2sc2ccccc23)c(=O)n2c1CCC2 | i | . | . | .
CCOc1ccc(C2C=C(c3ccccc3)Nc3nnnn32)cc1 (stereo not given) | i | 1.2% | i | -3.8%
CCC(=O)NC(=S)Nc1cccc(NC(=O)c2ccccc2Cl)c1 | i | 14.1µM* | i | -2.0%
CCOC(=O)CC[C@@H]1CC[C@]2(CCCN(Cc3ccc(Cl)cc3)C2)O1 | i | . | . | .
Cc1ccc(NC(=O)N2CCN(C(=O)c3nsc4ccccc34)CC2)cc1C | i | ? | i | .
SMILES | FUS suppressor | TDP43 rescue | Abeta rescue | aSyn rescue
CC(C)(C)OC(=O)N1CCC(CC2CC(c3ccccc3)=NO2)(C(=O)O)CC1 (stereo not given) | i | 22.4µM* | i | 10.7%
CCOc1ccc(NC(=O)CC2CC(C)(C)OC2=O)cc1 (stereo not given) | i | 3.1% | i | 7.7%
O=C(NC(=S)NCCc1ccc(Cl)cc1)c1ccco1 | i | 14.1µM* | ? | -1.3%
COC(=O)CCCn1c(C)cc(C(=O)CCl)c1C | i | 20µM* | i | -34.7%
Oc1ccc2ccccc2c1/C=C/c1ccc2c(Br)cc(Br)c(O)c2n1 | . | 15.8µM* | i | ?
CC(=O)Nc1ccccc1OCC(=O)c1cc(C)n(Cc2cccs2)c1C | i | 22.4µM* | i | -10.0%
COc1ccc(-n2c(COc3ccc(Cl)cc3)nnc2SCC(=O)c2ccc(-c3ccccc3)cc2)cc1 | i | . | . | .
C#CCOCCOCCOCCNc1nc(N2CCN(C(=O)CCCCCCCCCCNC(=O)[C@H]([C@@H](C)CC)n3cc(CCCCCN)nn3)CC2)nc(N2CCN(C(=O)CCCCCCCCCCNC(=O)[C@H](CCCCN)n3cc(CCCC(=O)O)nn3)CC2)n1 | ? | 25.9% | i | -41.1%
CNC(=S)NNC(=O)c1ccc(=O)n(Cc2ccc(Cl)cc2Cl)c1 | i | -14.3% | i | -5.5%
Cc1c(Cl)cccc1NS(=O)(=O)c1ccc(NS(=O)(=O)c2ccc3c(c2)OCCO3)cc1 | 22.4µM* | 19.7% | i | .
Cc1ccc(CSc2nnc(-c3n[nH]c4c3CCC4)n2N)cc1 | i | . | . | .
CCOC(=O)c1cnc2c(C(F)(F)F)cccc2c1N1CCOCC1 | i | 4.9% | i[9.22 µM] | 11.8%
CS(=O)(=O)c1ccc(C(=O)OCc2nnc(-c3ccc(Cl)cc3)o2)cc1[N+](=O)[O-] | ? | 17.8µM* | i | -23.8%
COc1ccc(NS(=O)(=O)c2ccc(NS(C)(=O)=O)cc2)cc1 | i | 0.0% | i | -8.2%
CC(C)(C)N1C(=O)[C@H]2[C@@H](c3ccc(Br)cc3)N3C(=O)N(c4cccc(Br)c4)C(=O)[C@@]3(Cc3ccccc3)[C@H]2C1=O | 5.01µM* | 6.8% | i | 1.2%
CC1(OC(=O)C2CCCC2)C(=O)C=C2C=C(c3ccsc3)N(C3CCCCC3)C=C2C1=O (stereo not given) | i | 10µM* | i | -16.1%
CC(=O)c1c(C)oc2c1C(=O)c1ccccc1C2=O | . | 5.01µM* | i | -3.7%
COc1ccc(C(C)(O)c2nc(-c3cnc4ccccc4c3)cs2)cc1 (stereo not given) | i | 35.5µM* | i | ?
Oc1c(Br)cc(Br)cc1CNc1cccc2cccnc12 | i | 17.8µM* | i | ?
N#Cc1c(N)nc2c(c1-c1ccc3c(c1)OCO3)CCc1ccccc1-2 | i | 31.6µM* | i | 8.2%
COC(=O)c1cc(-c2c(C)noc2C)c(=O)n2c1CCC2 | i | . | . | .
CC(C)CN(CC(C)C)c1ccc(/C=C/c2nc3ccccc3s2)cc1 | . | . | . | -10.2%
COc1cc(NC(=O)C(Cc2ccccc2)n2cccc2)cc(OC)c1 (stereo not given) | i | 20µM* | i | 4.7%
O=C1CC(c2ccc3c(c2)OCO3)N=C2N(Cc3ccc4c(c3)OCO4)C/C(=C/c3ccccc3)N12 (stereo not given) | i | . | . | .
O=C(OCC#CCSc1nnc(-c2ccc(Cl)cc2)o1)c1ccc(F)cc1 | i | . | . | .
CC(C)CC(N)c1csc(NC(=O)NCCc2ccccc2)n1 (stereo not given) | i | 12.4% | i | 1.8%
